# Source: ChEMBL document CHEMBL3988442, “University of Dundee, Small-Polar-MMV Screening Library” (2021)
# In all, about 48,000 compounds went through this assay and about 13,000 (27%) showed an effect of 50% or more. Some of the results follow.
# Tested on: Wolbachia pipientis
# Experiment: Anti-Wolbachia Cell-Based Screen
# Assay type: functional
# Design: scale not given: in the data most compounds retested in dose-response had high values
# Conditions: 5 µM
row,Structure (SMILES),Percent Effect
1,Cc1cnn(CC2CCCN2C(=O)CCc2ccsc2)c1 (configuration not stated),-5.285%
2,CCn1c(C2CCCN(Cc3cccc4cnccc34)C2)nn(C)c1=O (configuration not stated),3.036%
3,CN1CSC[C@H]1C(=O)N1CCN(Cc2cccc(Cl)c2)CC1,-11.1%
4,CNc1cncc(C2CCCN2C(=O)c2ccc3nc(C)[nH]c3c2)n1 (configuration not stated),94.32%
5,COCCNC(C)c1ccc(-c2cccnc2)cc1 (configuration not stated),-4.646%
6,CCCN1CCN(C(=O)c2cc[nH]n2)[C@H]2CS(=O)(=O)C[C@H]21,3.177%
7,CCOc1ccc(CN(CCOC)c2nc(C)nc3oc(C)nc23)cc1,-12.59%
8,CN1CCCC(Cc2cncc(C(=O)NCC3CC3)c2)C1 (configuration not stated),-7.268%
9,O=S1(=O)CCCN(Cc2ccccc2OCC(F)(F)F)CC1,7.623%
10,CCN1CCC(CC(=O)NCc2cc(C)nn2C)CC1,-11.94%
11,Fc1ccc2c(c1)C(NCc1nnc3n1CCCCC3)CCCO2 (configuration not stated),-5.807%
12,COc1ccc(N(c2ccc(OC)cc2)c2ccc(C(=O)O)s2)cc1,99.84%
13,CC(=O)N1CCN([C@@H]2CCC[C@@H](NC(=O)c3cccnc3)[C@H]2O)CC1,122.9%
14,Cc1ccoc1C(=O)N1C[C@@H]2COC[C@]2(COCc2cccnc2)C1.O=C(O)C(F)(F)F,-8.448%
15,CC(C)c1noc(CN2CCN(C(=O)c3cccnc3O)CC2)n1,109.3%
16,CC(C)CCN1CCc2c(C(=O)N(C)Cc3ccccn3)nn(C)c2C1.O=C(O)C(F)(F)F.O=C(O)C(F)(F)F.O=C(O)C(F)(F)F,7.035%
17,CC(C)(C)n1c(NC(=O)CNC(=O)NC2CC2)nc2ccccc21,-6.693%
18,Cc1cccc(CNC(Cc2ccsc2)c2nc(C)c(C)s2)n1.Cl (configuration not stated),125.8%
19,CCOc1ncccc1NC(=O)c1cc(C)c(C)s1,7.979%
20,O=C(c1cccnc1)N1CCOC(c2ccc(-c3cncnc3)cn2)C1 (configuration not stated),91.28%
21,Cc1cnc(CN2CCN(c3ccc4nncn4n3)C(C)C2)cn1 (configuration not stated),120.6%
22,O=C1CN(C(=O)C2CCOC2)CCN1Cc1ccc(Cl)cc1 (configuration not stated),-11.12%
23,CN1CCOC[C@H]1c1nc(-c2cccnc2)c[nH]1,-3.029%
24,CN(C)C(C(=O)N1CCC(C#N)CC1)c1ccccc1F (configuration not stated),-0.3171%
25,COCCN(C/C=C/c1ccccc1)Cc1ccccn1,-3.939%
26,CC(C)N1CCC[C@H]1C(=O)NCC1CCN(c2cnn(C)c(=O)c2)CC1,-21.78%

row,Structure (SMILES),Percent Effect
1,COCC(NC(=O)c1cn2ccsc2n1)c1ccnn1C (configuration not stated),103.8%
2,Cc1cnc(N2CCC3(CCN(CC4CCCC4)C3=O)CC2)nc1.O=C(O)C(F)(F)F,94.42%
3,Cc1ocnc1CNC(=O)Nc1ccc(N2CCOC(C)C2)cc1 (configuration not stated),105.8%
4,CC(C)c1noc(CCC(=O)NCC2CCS(=O)(=O)C2)n1 (configuration not stated),6.847%
5,Cc1nccc(N2C[C@H](NC(=O)CNS(C)(=O)=O)[C@@H](C3CC3)C2)n1,-1.379%
6,Cc1ccc(NC2CCN(C(=O)CCOCC(F)(F)F)CC2)nn1,69.22%
7,CC(C)CN1C[C@@H]2CN(c3cnccn3)C[C@@H]2C1=O,-19.41%
8,Cc1nc(-c2cc(Cl)cc3c2OC(CN)C3)c[nH]1 (configuration not stated),-15.93%
9,NC(=O)C1CCN(C(=O)CSC2CCCc3ccccc32)CC1 (configuration not stated),-6.301%
10,CS(=O)(=O)N1CC[C@@H](CC(=O)O)[C@@H](CC2=NCCc3cc(F)ccc32)C1,-4.983%
11,O[C@@H]1C[C@@H](c2nc(Cc3ccccc3)no2)N(Cc2ncc[nH]2)C1,0.9239%
12,CC(O)CN1CCN(C(=O)c2cnn(-c3ccccc3F)c2)CC1 (configuration not stated),-7.908%
13,Cc1ncc2c(n1)CN(Cc1cccc3c1OCCO3)CC2,-20.45%
14,Cc1cc(C)n(C2CN(CC(O)c3ccc(F)cc3)C2)n1 (configuration not stated),-3.479%
15,c1cn(Cc2nnc(C3CCN(C4CCNCC4)CC3)n2C2CC2)cn1,-5.551%
16,COc1ccc(-n2ccnc2-c2cnc(N(C)C)nc2)cc1OC,-6.365%
17,O=C(NCCCc1ccco1)c1ccc(N2CCOCC2)cc1,-6.417%
18,O=C([C@H]1CC[C@@H]2[C@@H](CCN2c2ncccn2)O1)N1CCCCO1,84.25%
19,O=C(NC[C@]12COC[C@H]1CN(Cc1cccc(F)c1)C2)c1ccco1,10.17%
20,CN(Cc1cccc(F)c1)C(=O)CN1CCCCC1Cn1cncn1 (configuration not stated),-4.656%
21,CCOCC1CN(Cc2ccc3c(c2)OCO3)Cc2nccn2C1 (configuration not stated),77.74%
22,CC(C)n1cc(CN2CCCN(C(=O)C(C)n3cccn3)CC2)cn1 (configuration not stated),97.33%
23,Cc1cc(C)c(CNC(=O)N2CCCC2c2ccc(F)cc2)c(=O)[nH]1 (configuration not stated),86.68%
24,CCC(NC(=O)CN(C)Cc1ccc(C)o1)c1ccc(Br)cc1 (configuration not stated),7.959%
25,Cc1nc(N)sc1C(=O)N[C@H]1CN(CCO)C[C@@H]1C1CC1,15.87%
26,Cc1c[nH]nc1C1CCN(S(=O)(=O)N(C)C)CC1,-12.28%
